Compounds with a hit are over-represented: about 3.7% of the library has one in this group of screens.
Nrf2 activator: activates Nrf2 signaling | AREc32 ARE-luciferase reporter (MCF7-derived line), luminescence, 24 h | actives 0.31% (n = 410,000) | Potency, µM (titrated, usually from 46.1 µM), inactives show at the top dose activation, hits mostly activators | AID 624171; note: % of control where 0% means no effect; nearly all actives have a fitted effect of over 65% in size
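Quantitative high-throughput format: AREc32 reporter cells, 1000 per well, received compound by pin transfer and were incubated 24 hr at 37 deg C, 5% CO2, before Steady-Glo luminescence detection.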
A549 tox-1: counter-screen for Nrf2 inhibitors: cytotoxicity in A549 cells. Potency, µM (titrated, usually from 46 µM), inactives show top-dose activity change, negative = cytotoxicity, usual class: inhibitors. A549 ARE-Fluc cells, CellTiter-Fluor viability, 18-24 h. actives 0.16% (n = 390,000). AID 504648; note: % is set by controls: 0 for no effect and ±100 for the full control effect
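Cytotoxicity counterscreen: CellTiter-Fluor fluorescence was measured in A549 ARE_Fluc cells after 18-24 h of compound exposure in a concentration series. The subsequent BugLite luminescent read reports ARE-luciferase activity.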
ELG1 DNA repair: blocks ELG1-dependent DNA repair in HEK293T cells | HEK293T ELG1-luciferase reporter, luminescence, 16 h; DNA damage induced by 5-fluorouridine | AID 504467 | actives 2.3% (n = 330,000) | Potency, µM (doses to about 46.1 µM), for the others: top-dose activity change, negative = inhibition, actives largely listed as inhibitors; note: % is set by controls: 0 for no effect and ±100 for the full control effect; nearly all actives have a fitted effect of over 55% in size
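Step one: seed 2,000 cells per well. Step two: pin-transfer compound or DMSO alongside 5-fluorouridine. Step three: incubate 16 hr, 37 °C, 5% CO2. Step four: add ONE-Glo, wait 30 min, read luminescence.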
Nrf2 block: Nrf2 pathway inhibition. AID 504444. Potency, µM (highest dose often 46 µM), for inactives: at the top dose activity change, negative = inhibition, usual class: inhibitors. A549 ARE-Fluc reporter, luciferase luminescence, 18-24 h. actives 2.1% (n = 360,000); note: % is set by controls: 0 for no effect and ±100 for the full control effect; nearly all actives have a fitted effect of over 60% in size
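Two sequential reads on A549 ARE_Fluc cells exposed to compound for 18-24 h: a CellTiter-Fluor fluorescence read for viability, then a luciferase luminescence read for Nrf2/ARE activity.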
FLuc enzyme inh: firefly luciferase inhibition, Nrf2 hit validation; Potency, µM (titrated, usually from 57.5 µM), for the others: at the top dose activity change, negative = inhibition, most hits filed as inhibitors; AID 720522; purified firefly luciferase, luminescence inhibition; shares compounds with Nrf2 block; actives 4% (n = 1,400); note: % is set by controls: 0 for no effect and ±100 for the full control effect; nearly all actives have a fitted effect of over 65% in size
Target sequence (P08659 whole entry, looked up): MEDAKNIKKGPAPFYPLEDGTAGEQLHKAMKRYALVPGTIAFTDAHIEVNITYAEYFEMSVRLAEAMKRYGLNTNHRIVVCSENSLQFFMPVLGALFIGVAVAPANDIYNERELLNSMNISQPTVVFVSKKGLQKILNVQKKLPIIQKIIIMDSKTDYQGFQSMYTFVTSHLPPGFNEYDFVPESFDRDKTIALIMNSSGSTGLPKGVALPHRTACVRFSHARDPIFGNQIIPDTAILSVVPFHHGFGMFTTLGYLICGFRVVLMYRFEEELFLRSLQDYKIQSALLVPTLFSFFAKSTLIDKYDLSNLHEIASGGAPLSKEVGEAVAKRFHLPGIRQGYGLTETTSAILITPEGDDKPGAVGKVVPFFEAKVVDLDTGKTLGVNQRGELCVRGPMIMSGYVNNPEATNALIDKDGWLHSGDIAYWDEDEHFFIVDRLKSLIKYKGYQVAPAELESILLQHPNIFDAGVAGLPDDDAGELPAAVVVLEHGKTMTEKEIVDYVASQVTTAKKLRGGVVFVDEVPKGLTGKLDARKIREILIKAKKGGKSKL
A549 tox-2: counter-screen for Nrf2 inhibitors: cytotoxicity in A549 ARE cells; A549 ARE-Fluc cells, cytotoxicity counterscreen; Potency, µM (series often up to 46.1 µM), for the others: top-dose activity change, negative = cytotoxicity, most hits filed as inhibitors; shares compounds with Nrf2 block; actives 2% (n = 1,400);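 note: cells exposed to compounds for 18 to 24 hours; % is set by controls: 0 for no effect and ±100 for the full control effect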
ARE-Fluc inh: confirmation of Nrf2 inhibitors in A549 ARE reporter cells; Potency, µM (highest dose often 46.1 µM), for inactives: at the top dose activity change, negative = inhibition, actives largely listed as inhibitors; A549 ARE-firefly luciferase reporter, luminescence; actives 74% (n = 1,400); shares compounds with Nrf2 block; AID 720524; note: % is set by controls: 0 for no effect and ±100 for the full control effect; nearly all actives have a fitted effect of over 65% in size
* hit, by the source's call; ? = inconclusive; nt = no result shown. Calls come from the whole dose curve; as a rule, active = well fitted curve in the direction sought with a large enough effect; inconclusive = small, poorly fitted or top-dose-only effect, or another doubt; inactive = no such curve, though single readings can be large; an effect the other way counts as inactive or inconclusive. Potency is the fitted concentration of half-maximal effect.

SMILES	Nrf2 activator	A549 tox-1	ELG1 DNA repair	Nrf2 block	FLuc enzyme inh	A549 tox-2	ARE-Fluc inh
CC(=NNC(=S)N1CC2CCC(CC2)C1)c1ccncn1	15%	16µM*	nt	1.3µM*	11µM*	?	0.37µM*
Cc1cc(C)c(OC2(c3ccccc3)OC(=O)c3ccccc32)c(C)c1 (configuration not stated)	0%	-18%	-12%	9.2µM*	1%	8%	-3%
COc1ccc(-c2nc(CSCC(=O)N3CCN(c4ccccc4)CC3)c(C)o2)cc1	-1%	?	nt	2.6µM*	-17%	-22%	?
O=C(c1cnn2c(C(F)(F)F)cc(-c3ccccc3)nc12)N1CCCCC1c1cccnc1 (configuration not stated)	0%	3%	?	?	nt	nt	nt
CC(=O)NC(Cc1ccccc1F)C(=O)NC1CCN(C(=O)Nc2ccc(C)cc2)CC1 (configuration not stated)	-1%	0%	-1%	8%	nt	nt	nt
O=C(Nc1ccc(Oc2ccccc2)cc1)c1cnc2n(c1=O)CCS2	-1%	-3%	?	?	-15%	-2%	2.3µM*
CCOC(=O)/C=C1\CN(Cc2cc(OC)c(OC)c(OC)c2)S(=O)(=O)c2ccccc21	6%	-9%	?	?	nt	nt	nt
O=C(O)CC1(CC(=O)NCc2ccc(C(F)(F)F)cc2)CCCCC1	0%	-3%	11%	?	nt	nt	nt
COc1ccc(OC(C)c2nc3ccccc3[nH]2)cc1 (configuration not stated)	5%	-19%	nt	9.2µM*	-29%	15%	-19%
C=CCOC(=O)C1=C[C@@H](c2coc3ccccc3c2=O)C[C@@H](OCc2ccc(CO)cc2)O1	1%	?	-26%	?	nt	nt	nt
CN1/C(=C\C=[N+](C)c2ccccc2)C(C)(C)c2ccccc21	2%	9.2µM*	?	0.82µM*	2%	?	1.2µM*
Cc1ccc(S(=O)(=O)N(C)Cc2ccc(C(=O)N/N=C/c3ccc(OC(F)F)cc3)cc2)cc1	2%	-6%	-6%	5.8µM*	3%	-10%	6.5µM*
COC(=O)c1sc2cccc(F)c2c1S(=O)(=O)Nc1cc(OC)cc(OC)c1	?	10%	nt	17%	nt	nt	nt
CCc1ccc(-n2nc3ccc(NC(=O)COc4ccc(OC)cc4)cc3n2)cc1	3%	-6%	nt	1.6µM*	-18%	7%	-1%
COc1cc(/C=C(/C(=O)O)c2ccc(-c3ccccc3)cc2)cc(OC)c1OC	0%	-10%	-22%	4%	nt	nt	nt
CCOC(=O)C1=C(CSc2nc3ccccc3s2)NC(=O)NC1c1ccc(OC)cc1 (configuration not stated)	0%	?	?	5.8µM*	-20%	?	nt
COc1cccc(-c2noc(COc3ccc(C(C)(C)C)cc3)n2)c1	0%	4%	nt	20%	nt	nt	nt
Cc1oc(-c2ccc(Cl)cc2)nc1CS(=O)CC(=O)NCCCN1CCN(Cc2ccccc2)CC1 (configuration not stated)	3%	-4%	?	5.8µM*	3%	-14%	12µM*
CN(c1ccccc1)S(=O)(=O)c1ccc(Cl)c(C(=O)Nc2ccc(-c3nc4ccccc4[nH]3)cc2)c1	3%	-10%	?	?	nt	nt	nt
O=[N+]([O-])c1cc(Cl)cc2c1nc(NCCO)c1ccccc12	8.9µM*	?	?	1.3µM*	-1%	?	0.73µM*
CC(=O)c1ccc(NC(=O)C2CCCN2S(=O)(=O)c2ccc(F)cc2)cc1 (configuration not stated)	-1%	3%	2%	7%	nt	nt	nt
COc1ccc(-c2nc3c(c(=O)[nH]c(=O)n3Cc3ccccc3)n2C)cc1	0%	17%	4%	14%	nt	nt	nt

Assay outcomes (PubChem)
